MARV entry inh = Marburg virus entry inhibition; Potency, µM (series often up to 37.8 µM), inactives show at the highest dose activity change, negative = inhibition, most hits filed as inhibitors; AID 540276; Marburg virus pseudotyped entry inhibition, cell reporter; 300,000 tested, 1.8% active; calls by dose curve; tested in HEK293 cells; also: potency is read from the fitted curve at half-maximal effect; % is scaled to controls: 0 for no effect and ±100 for the full control effect
CHX counter = counter-screen for Shiga toxin inhibitors: cycloheximide protein synthesis inhibition; cell reporter, cycloheximide protein synthesis inhibition counterscreen; max response, %; AID 2314; 300,000 tested, 12% active; in the data active = max response mostly above about 13%, no sharp cut-off; inactive = mostly below about 14%; also: read at 38.3 µM for the half of the compounds with a filed dose; 0% is about no effect
AMA1-RON2 inh = AMA1-RON2 (P. falciparum) interaction inhibition. Potency, µM (titrated, usually from 58.2 µM), for inactives: top-dose activity change, negative = inhibition, most hits filed as inhibitors. AlphaScreen AMA1-biotinylated RON2 peptide binding. 360,000 tested, 0.2% active; active = well fitted inhibition curve with a large enough effect; inconclusive = small, poorly fitted or top-dose-only effect; inactive = no such curve, though single readings can be large or run the other way;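 also: potency is read from the fitted curve at half-maximal effect; 0% = vehicle wells and -100% = peptide control; nearly all actives have a fitted effect of over 45% in size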
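AMA1 (3D7) with his tag at 25 nM final met compounds first, then biotinylated RON2 peptide at 25 nM; detection used donor plus acceptor beads, 10 µg/mL apiece, read by AlphaScreen after 30 min at room temperature.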
LASV entry inh = Lassa virus entry inhibition | 300,000 tested, 1.2% active | Lassa virus pseudotype entry inhibition, cell reporter | Potency, µM (top dose mostly 37.9 µM), without a hit: top-dose activity change, negative = inhibition, usual class: inhibitors; calls by dose curve; tested in HEK293 cells; also: potency is read from the fitted curve at half-maximal effect; % is scaled to controls: 0 for no effect and ±100 for the full control effect; nearly all actives have a fitted effect of over 50% in size
Shiga toxin inh = inhibitors of Shiga toxin in Vero cells; AID 2315; Vero cells, Shiga toxin protein synthesis inhibition reporter; inhibition, % at 38.7 µM; 290,000 tested, 9.2% active; in the data active = inhibition mostly above about 28%, no sharp cut-off; inactive = mostly below about 43%; also: 0% is about no effect
Active calls of the source: *; ? = inconclusive; / = no result given; + = active, no number; ! = not active in a repeat; [ ] = dose if it differs, or a comment. Only a selection was taken, and hits are over-represented in it overall.

SMILES | MARV entry inh | CHX counter | AMA1-RON2 inh | LASV entry inh | Shiga toxin inh
COc1ccccc1-c1noc(-c2ccc(NC3CCCC3)c([N+](=O)[O-])c2)n1 | -12%[46.1 µM] | / | / | -11%[46.1 µM] | /
O=C(CN(Cc1ccc(Cl)c(Cl)c1)S(=O)(=O)c1ccccc1)N/N=C\c1ccc2c(c1)OCO2 | ? | -4 | 9% | ? | -8
COc1cc(C=O)ccc1OCc1ccc(Cl)nc1 | ? | 41* | 3% | ? | 66*
CSCc1ccc(C(=O)Nc2cccc(C)c2C)cc1 | ? | 49* | 3% | 1% | 21
O=C(COc1ccccc1)Nc1cc(Cl)ccc1Cl | / | 18* | 0% | / | 37*
COc1ccc(Cl)cc1NC(=O)C1(c2cccs2)CCOCC1 | / | -3 | 4% | / | -10
CC(=O)C(Cc1cccc(F)c1)(Cc1cccc(F)c1)C(C)=O | -5% | 2 | 1% | 6% | -6
COc1ccc(Cn2nnnc2C(c2cc3cccc(C)c3[nH]c2=O)N2CCOCC2)cc1 (stereo unspecified) | -4% | 20 | 3% | -12% | 35*
CC(=O)C1=C(O)C(=O)N(c2ccc(Br)cn2)C1c1ccc(F)cc1 (stereo unspecified) | 17%[46.1 µM] | 38* | -1% | 30% | 75*
O=C(Cc1ccc([N+](=O)[O-])cc1)NC1CCCCCC1 | / | 6 | 1% | / | 11
CC1(C)CC(=O)C=C(Nc2ccc(Cl)cc2)C1 | 0%[46.1 µM] | -3 | 0% | 8%[46.1 µM] | -11
CCOc1cc(/C=C(\C#N)C(=O)Nc2cccc(C(=O)O)c2)cc(Br)c1OC(=O)c1ccc(OC)cc1 | 5%[46.1 µM] | 11 | 8% | ? | 31*
CC(C)n1nccc1NC(=O)COC(=O)c1ccc(NC(N)=O)cc1 | 4%[46.1 µM] | / | -12% | -2%[46.1 µM] | /
COc1ccc(C(=O)Cn2cnc3ccccc3c2=O)cc1 | 5%[46.1 µM] | 41* | 1% | 3% | 89*
COc1ccc(NC(=O)Nc2cccc3c2O[C@@H](CN(C)S(=O)(=O)c2cn(C)cn2)[C@@H](C)CN([C@H](C)CO)C3=O)cc1 | / | / | -4% | / | /
CN(C)c1ccc(NC(=O)CSc2nnc(-c3ccco3)c(-c3ccco3)n2)cc1 | -19%[46.1 µM] | 8 | 18µM* | ? | 6
CCN1C(=O)/C(=C/c2ccc(N3CCCC3)cc2)NC1=S | ? | 66* | ? | -12% | 24
Cc1nn(-c2ccccn2)c2c1-c1nc(N)ncc1CC2 | -31%[46.1 µM] | 36* | 27% | -16% | 49*
COc1ccc(S(=O)(=O)N2CCC(C(=O)N3CCc4ccccc4C3)CC2)cc1Cl | 4% | 28* | -4% | -7% | 23
Cc1nc(SCc2ccccc2)nc2c1CCC2 | -7%[46.1 µM] | 58* | 29% | 0% | 85*
Cc1ccc(NC(=O)C2CC3CCC2C3)c(Br)c1 (stereo unspecified) | / | 33* | -1% | / | 83*
C=CCc1cccc(/C=N/NC(=O)c2ccccc2OC)c1O | ? | 30* | 78% | -8% | 135*
COc1ccc(CN2CCn3ncc(C(=O)Nc4cc(C)cc(C)c4)c3C2=O)cc1 | -28% | -2 | -14% | ? | -12
COc1ccc(NC(=O)c2cc(-c3ccc(F)cc3)no2)cc1OC | / | / | / | 4%[46.1 µM] | /
Cc1nnc(SCC(=O)Nc2ccc3c(c2)OCCO3)n1CC1CCCO1 (stereo unspecified) | -8%[46.1 µM] | 7.4* | 18% | ? | 30*
SMILES | MARV entry inh | CHX counter | AMA1-RON2 inh | LASV entry inh | Shiga toxin inh
Cc1ccccc1OCCOCCN1CCCCCC1 | 10µM* | -2 | 7% | 9%[46.1 µM] | -5
CC1CCCN(C(=O)C2CCN(S(=O)(=O)c3cccs3)CC2)C1 (stereo unspecified) | 4% | / | 7% | 8% | /
CN1CCN(c2ccc(CNC(=O)C3(C)Cc4c(-c5ccc6c(c5)OCO6)ccnc4O3)cc2)CC1 (stereo unspecified) | / | / | -17% | / | /
O=C(COc1ccccc1[N+](=O)[O-])NCc1cccnc1 | -22% | -2 | 5% | 7% | 3
CCN(C(=O)c1cc2c(Cl)nc3ccc(C)cc3c2s1)c1cc(OC)ccc1OC | 4%[46.1 µM] | / | / | ? | /
O=C1CC(c2ccc(O)cc2)Oc2cc(O)cc(O)c21 (stereo unspecified) | 15% | 14* | 4% | 0% | 36
COc1ccc(CCn2nc(C)c([N+](=O)[O-])c2C)cc1 | -3%[46.1 µM] | 30* | -2% | -16%[46.1 µM] | 83*
O=C(CCS(=O)(=O)c1ccccc1)Nc1nccs1 | 5% | 4 | 0% | / | -6
COc1ccc(-n2nc(C(=O)NCC(=O)Nc3ccccn3)c3ccccc3c2=O)cc1Cl | 4.1µM* | 0 | 10% | -26% | -4
N#C/C(=C\c1ccc(O)cc1)C(=O)NCC1CCCO1 (stereo unspecified) | / | / | / | 28%[46.1 µM] | /
CSc1ccccc1C(=O)N1CCc2ccccc2C1 | ? | 16* | 0% | 20% | 46
O=C(Nc1ccc(Cl)c(C(F)(F)F)c1)C(Cc1ccccc1)NS(=O)(=O)c1ccc(Br)s1 (stereo unspecified) | -3%[46.1 µM] | / | / | 6%[46.1 µM] | /
CC1=CC2=NC(=O)/C(=C\c3cccn3CCOc3cc(C)ccc3C)C(=N)N2O1 | ? | -2 | -16% | ? | -8
CCCCNC(=O)c1nn2cc(Br)cnc2c1Br | 12%[46.1 µM] | 23* | 0% | -1% | 22
CC(=O)CCc1ccc(OCCCOc2cccc3cccnc23)cc1 | / | 29* | 1% | / | 46*
COc1ccc(-n2cc(CN(C)CCO)c(-c3cccc(F)c3)n2)cc1 | / | 54* | -3% | / | 107*
COc1ccc(-c2cn3nc4c(nc3n2)CCCC4)cc1 | 5.6µM* | 26* | 7% | ? | 48*
Cc1ccc(C(=O)N/C(=C/C=C\c2ccccc2)C(=O)NCc2ccco2)cc1 | ? | 17* | -9% | ? | 35
O=C(OCc1nnc(-c2ccc(Br)cc2)o1)c1ccco1 | 12% | 28* | -7% | 4% | 40
O=S(=O)(Nc1cc(S(=O)(=O)N2CCOCC2)ccc1O)c1ccc2c(c1)OCCCO2 | / | / | 84% | / | /
Cc1ccc(CSCC(=O)N2CCN(c3ccccc3)CC2)cc1 | ? | 7 | -13% | ? | 12
COC(=O)c1cc2occc2n1Cc1ccc(F)cc1Cl | 6%[46.1 µM] | / | / | / | /
CN(C)c1ccc(CNc2nc3ccccc3s2)cc1 | / | 34* | / | / | 68*
CCc1ccc(S(=O)(=O)/N=C2\C=C(Nc3cccc(C(=O)O)c3)C(=O)c3ccccc32)cc1 | 3%[46.1 µM] | 2 | ? | ? | 16
O=C(c1cc(-c2cccs2)on1)N1CCOCC1 | 7% | 37* | -4% | ? | 104*
SMILES | MARV entry inh | CHX counter | AMA1-RON2 inh | LASV entry inh | Shiga toxin inh
O=C(CC(c1cccs1)N1Cc2ccccc2C1=O)Nc1ccccc1 (stereo unspecified) | / | / | / | -6%[46.1 µM] | /
Cc1c(C(=O)NCCCN2CCOCC2)oc2c1C1(CCC2)SCCS1 | -16% | 7 | 6% | -18% | +
O=C(NCc1cccs1)c1nc(-c2cccs2)no1 | / | 21* | 8% | / | 66*
O=C1CCc2cc(S(=O)(=O)NCCC(=O)NC3CCCCC3)ccc2N1 | / | -2 | 8% | / | -2
Cc1cc(N2CCOCC2)n2ncc(-c3ccccc3Cl)c2n1 | ? | 41* | 25% | 1% | 88*
COc1ccccc1CCNC(=O)Cc1c(C)c2cc(Cl)c(O)cc2oc1=O | 0%[46.1 µM] | / | / | -2%[46.1 µM] | /
